This passage reports outcome and AC50 results from PubChem BioAssay (EPA / NIEHS).

By AC50 is commonly meant the concentration giving half of the maximal activity seen.

Each structure is given as a SMILES string. “And” between values parts separate entries of the source, which are not always exact repeats. Equal entries are not always repeated. The source holds several records for some structures; these can differ, active in one and inactive in another. The source made the active and inactive calls. How the source made its calls: active means hit-call score of the fitted dose curve at least 0.9, where 1 is the maximum; inactive means score below 0.9.

The test can be described thus: ATG_E_Box_CIS: Attagene CIS-FACTORIAL HepG2 Assay for human Enhancer Box (E-box) (AID 2282936). The note with it: HepG2 E-box cis-reporter transcription, actives raise or lower the signal. As to the method: ATG_CIS is a cell-based, multiplexed-readout assay that uses HepG2, a human liver cell line, with measurements taken at 24 hours after chemical dosing in a 24-well plate.ATG_E_Box_CIS is one of 52 assay component(s) measured or calculated from the ATG_CIS assay. It is designed to make measurements of mRNA induction, a form of inducible reporter, as detected with fluorescence intensity signals by Reverse transcription polymerase chain reaction (RT-PCR) and Capillary electrophoresis technology.Data from the assay component ATG_E_Box_CIS was analyzed into 1 assay endpoint. This assay endpoint, ATG_E_Box_CIS, was analyzed with bidirectional fitting relative to DMSO as the negative control and baseline of activity. Using a type of inducible reporter, measures of mRNA for gain or loss-of-signal activity can be used to understand the reporter gene at the transcription factor-level as they relate to the gene USF1. Furthermore, this assay endpoint can be referred to as a primary readout, because this assay has produced multiple assay endpoints where this one serves a reporter gene function. To generalize the intended target to other relatable targets, this assay endpoint is annotated to the dna binding intended target family, where the subfamily is basic helix-loop-helix protein.
Human liver HepG2 cells are transiently transfected with multiple reporter transcription units (MRTUs) in 6-well plates using FuGene 6 reagent (Roche; 3 ml FuGene/1 mg DNA). The MRTU constructs are regulated by a cis-regulating element (promoter). […] A major difference between the CIS and TRANS system is that in CIS activities of endogenous TFs are measured, whereas the TRANS assay evaluates changes in activities of exogenous, chimeric NR-Gal4 proteins. […] At the end of 24 hour incubation, total RNA was isolated using TriZol reagent (Invitrogen). The isolated RNA is then reverse-transcribed using oligo(dT) primer and Mo-MLV reverse transcriptase (Invitrogen) with DNAse I (Ambion) treatment for 30 min. The one-tenth of the produced cDNA was amplified by PCR using Taq DNA polymerase (Invitrogen) and two reporter sequence-specific primers. The PCR products were fluorescently labeled by primer extension with 6-arboxyfluorescein (6-FAM) 5'-labeled reporter sequence-specific primer (2 min at 95 C, 20 s at 68 C and 10 min at 72 C) and these products were digested with 5U of HpaI (New England Biolabs) for 2h at 37 C. The fragments were purified using Qiaquick PCR columns (Qiagen), analyzed on an ABI 3130xL genetic analyzer (Applied Biosystems) with peak positions identified by using a set of X-rhodamine (ROX)-labeled MapMarker1000 molecular weight standards (BioVentures). The raw capillary electrophoresis data was processed using Attagraph software (Attagene).
With `CCCCC(CC)COC(=O)CCCCCCCC(=O)OCC(CC)CCCC` (stereo not given), the result was inactive.
Same read-out and setting: in the case of `S=c1[nH]c2ccccc2s1` it was “inactive”; in that of `CCCCCCC(CCCCCCCCCCC(=O)OCC(COC(C)=O)OC(C)=O)OC(C)=O` (stereo not given), “inactive”.
Regarding `COC(=O)[C@H]1[C@H]2C[C@@H]3c4[nH]c5cc(OC)ccc5c4CCN3C[C@H]2C[C@@H](OC(=O)c2cc(OC)c(OC)c(OC)c2)[C@@H]1OC`, the AC50 was 51.6 µM (active).
As to `CCCCCCC(C=O)=Cc1ccccc1`, the outcome was inactive.
For the compound `NC=O`, the result was inactive.
As to `CC(=O)O[C@]1(C(C)=O)CC[C@H]2[C@@H]3C=C(Cl)C4=CC(=O)[C@@H]5C[C@@H]5[C@]4(C)[C@H]3CC[C@@]21C`, the AC50 was 165 µM (active) and 78.6 µM (active) and 50.5 µM (active); the result was inactive.
Take `O=C1NC(=O)C(c2ccccc2)(c2ccccc2)N1`: the outcome was inactive.
The same measure, in the same setting: in the case of `CC(COCC(C)OC(=O)c1ccccc1)OC(=O)c1ccccc1` (stereo not given) it was “inactive”.
The same measure, in the same setting: for `CC(C)NCC(O)c1ccc(O)c(O)c1` (stereo not given) the value was “inactive”; for `CC(N)=O`, “inactive”.
Still for that read-out and setting: for `CCCC(=O)O` the value was “inactive”; for `O=[Si]=O`, “inactive”.
`Nc1nc(Cl)nc2c1ncn2[C@H]1C[C@H](O)[C@@H](CO)O1`: the AC50 was 11.4 µM (active).
Regarding `CCN(CC)CCOc1ccc(C(=C(Cl)c2ccccc2)c2ccccc2)cc1`, the result was inactive and the AC50 was 11.9 µM (active).
`c1ccc2occc2c1`: the result was inactive.
As to `CN(C)C(=O)NC1(c2ccccc2)CCN(CCC[C@]2(c3ccc(Cl)c(Cl)c3)CCCN(C(=O)c3ccccc3)C2)CC1`, the AC50 is 4.17 µM (active).
Still for that read-out and setting: in the case of `CN(C)C(=O)NC1(c2ccccc2)CCN(CC[C@@]2(c3ccc(F)c(F)c3)CN(C(=O)c3ccccc3)CCO2)CC1` it was 162 µM (active).
Consider `C/C=C/C=C/C(=O)O`, for which the outcome was inactive.
Still for that read-out and setting: for `CCc1cc(C2=C(C(=O)O)N(c3ccccc3C(F)(F)F)S(=O)(=O)c3ccccc32)cc2c1OCO2` the value was “inactive”; for `Cc1c(C)c2c(c(C)c1O)CCC(C)(COc1ccc(CC3SC(=O)NC3=O)cc1)O2` (stereo not given), “inactive”.
Regarding `CC(=O)[C@@]1(O)CC[C@H]2[C@@H]3CCC4=CC(=O)CC[C@]4(C)[C@H]3CC[C@@]21C`, the outcome was inactive; the AC50 is 4.34 µM (active) and 27 µM (active) and 33.6 µM (active).
With `CCCCC(CC)CO` (stereo not given), the result was inactive.
Same read-out and setting: for `O=C(Oc1ccccc1)c1cccc(C(=O)Oc2ccccc2)c1` the value was “inactive”; for `COc1ccc(C(=O)Nc2nc3ccccc3c(NCc3ccccc3)c2C#N)cc1`, “inactive”.
The same measure, in the same setting: in the case of `CN(C)CCCN(C)CCCN(C)C` it was “inactive”; in that of `C=CCCCCCCCCCCCC`, “inactive”.
The same measure, in the same setting: in the case of `CCCCOC(=O)CCCCC(=O)OCCCC` it was “inactive”.
As to `O=C1OC(c2ccc(O)cc2)(c2ccc(O)cc2)c2ccccc21`, the AC50 is 176 µM (active).
Consider `Cc1cc(SC2=C(O)C[C@@](CCc3ccc(N)cc3)(C(C)C)OC2=O)c(C(C)(C)C)cc1CO`, for which the outcome was inactive.
Same read-out and setting: in the case of `CC(=O)S[C@H](C(=O)N[C@H]1Cc2ccccc2[C@H]2CCC[C@@H](C(=O)O)N2C1=O)C(C)C` it was “inactive”; in that of `CCCCCCCCCCCCCCOS(=O)(=O)O`, “inactive”.
On to `C#CC(O)C(CC)CCCC` (stereo not given), for which the outcome was inactive.
The same measure, in the same setting: in the case of `CC(=O)O` it was “inactive”.
The same measure, in the same setting: in the case of `Nc1nc(=S)c2[nH]cnc2[nH]1` it was “inactive”; in that of `O=C1c2c(O)cccc2Cc2cccc(O)c21`, “inactive”.
Take `COc1ccc(OC(F)(F)F)cc1CN[C@H]1CCCN[C@H]1c1ccccc1`: the AC50 was 11 µM (active).
